Two compounds from ChEMBL document CHEMBL2218924, “A broad activity screen in support of a chemogenomic map for kinase signalling research and drug discovery” (Biochem J, 2013) can be followed below.

In assay [1] the target is Serine/threonine-protein kinase 33 (Homo sapiens) (UniProt Q9BYT3). The note with it: at 1 µM.
Assay [2] has the same target. The note with it: at 10 µM.
Assay [3] deals with Serine/threonine-protein kinase PLK2 (Homo sapiens) (UniProt Q9NYY3). The conditions noted are these: at 10 µM.
Sequence of Serine/threonine-protein kinase PLK2 (Homo sapiens) (Q9NYY3 whole entry, looked up): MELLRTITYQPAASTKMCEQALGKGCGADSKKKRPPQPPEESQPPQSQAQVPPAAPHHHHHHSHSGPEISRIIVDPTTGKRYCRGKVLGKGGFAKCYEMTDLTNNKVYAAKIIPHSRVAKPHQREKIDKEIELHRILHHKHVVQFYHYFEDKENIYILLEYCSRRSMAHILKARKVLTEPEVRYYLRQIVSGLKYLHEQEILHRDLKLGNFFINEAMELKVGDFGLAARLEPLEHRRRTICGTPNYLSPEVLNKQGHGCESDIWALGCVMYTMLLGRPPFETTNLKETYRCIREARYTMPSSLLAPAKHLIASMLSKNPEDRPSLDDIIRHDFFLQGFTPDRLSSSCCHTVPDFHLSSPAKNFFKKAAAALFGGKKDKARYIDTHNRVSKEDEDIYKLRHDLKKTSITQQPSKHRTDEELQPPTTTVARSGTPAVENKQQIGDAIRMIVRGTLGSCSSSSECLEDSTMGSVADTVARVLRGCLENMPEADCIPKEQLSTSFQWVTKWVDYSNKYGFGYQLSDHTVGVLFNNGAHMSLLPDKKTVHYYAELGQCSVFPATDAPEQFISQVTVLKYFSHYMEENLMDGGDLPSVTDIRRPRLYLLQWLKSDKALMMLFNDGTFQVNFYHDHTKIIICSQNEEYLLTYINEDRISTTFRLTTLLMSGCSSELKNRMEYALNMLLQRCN
Assay [4] has as its target Tyrosine-protein kinase SYK (Homo sapiens) (UniProt P43405). The note with it: at 1 µM.
Assay [5] shares this target. The conditions noted are these: at 10 µM.
In assay [6] the target is T1, Mitogen-activated protein kinase kinase kinase 7 (Homo sapiens) (UniProt O43318).
T1 sequence (whole entry): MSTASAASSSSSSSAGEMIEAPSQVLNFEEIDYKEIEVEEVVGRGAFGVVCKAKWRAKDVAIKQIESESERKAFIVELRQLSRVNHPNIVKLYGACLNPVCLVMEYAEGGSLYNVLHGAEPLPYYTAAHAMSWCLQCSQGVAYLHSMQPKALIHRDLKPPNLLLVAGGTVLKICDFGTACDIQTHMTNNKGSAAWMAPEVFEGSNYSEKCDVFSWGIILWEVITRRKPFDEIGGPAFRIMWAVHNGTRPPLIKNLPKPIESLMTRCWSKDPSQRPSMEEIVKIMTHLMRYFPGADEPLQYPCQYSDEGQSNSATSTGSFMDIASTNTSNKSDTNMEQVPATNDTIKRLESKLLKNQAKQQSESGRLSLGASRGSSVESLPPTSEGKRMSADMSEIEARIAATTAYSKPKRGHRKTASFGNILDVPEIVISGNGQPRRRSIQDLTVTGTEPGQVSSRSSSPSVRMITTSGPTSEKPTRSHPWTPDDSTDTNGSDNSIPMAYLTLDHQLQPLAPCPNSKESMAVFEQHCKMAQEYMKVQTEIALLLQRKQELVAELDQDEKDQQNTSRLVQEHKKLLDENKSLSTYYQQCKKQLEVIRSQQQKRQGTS
The conditions noted are these: at 1 µM.

Assay [7] addresses T1, Mitogen-activated protein kinase kinase kinase 7 (Homo sapiens). The note with it: at 10 µM.
In assay [8] the target is T2, Serine/threonine-protein kinase TAO1 (Homo sapiens) (UniProt Q7L7X3).
T2 sequence (whole entry): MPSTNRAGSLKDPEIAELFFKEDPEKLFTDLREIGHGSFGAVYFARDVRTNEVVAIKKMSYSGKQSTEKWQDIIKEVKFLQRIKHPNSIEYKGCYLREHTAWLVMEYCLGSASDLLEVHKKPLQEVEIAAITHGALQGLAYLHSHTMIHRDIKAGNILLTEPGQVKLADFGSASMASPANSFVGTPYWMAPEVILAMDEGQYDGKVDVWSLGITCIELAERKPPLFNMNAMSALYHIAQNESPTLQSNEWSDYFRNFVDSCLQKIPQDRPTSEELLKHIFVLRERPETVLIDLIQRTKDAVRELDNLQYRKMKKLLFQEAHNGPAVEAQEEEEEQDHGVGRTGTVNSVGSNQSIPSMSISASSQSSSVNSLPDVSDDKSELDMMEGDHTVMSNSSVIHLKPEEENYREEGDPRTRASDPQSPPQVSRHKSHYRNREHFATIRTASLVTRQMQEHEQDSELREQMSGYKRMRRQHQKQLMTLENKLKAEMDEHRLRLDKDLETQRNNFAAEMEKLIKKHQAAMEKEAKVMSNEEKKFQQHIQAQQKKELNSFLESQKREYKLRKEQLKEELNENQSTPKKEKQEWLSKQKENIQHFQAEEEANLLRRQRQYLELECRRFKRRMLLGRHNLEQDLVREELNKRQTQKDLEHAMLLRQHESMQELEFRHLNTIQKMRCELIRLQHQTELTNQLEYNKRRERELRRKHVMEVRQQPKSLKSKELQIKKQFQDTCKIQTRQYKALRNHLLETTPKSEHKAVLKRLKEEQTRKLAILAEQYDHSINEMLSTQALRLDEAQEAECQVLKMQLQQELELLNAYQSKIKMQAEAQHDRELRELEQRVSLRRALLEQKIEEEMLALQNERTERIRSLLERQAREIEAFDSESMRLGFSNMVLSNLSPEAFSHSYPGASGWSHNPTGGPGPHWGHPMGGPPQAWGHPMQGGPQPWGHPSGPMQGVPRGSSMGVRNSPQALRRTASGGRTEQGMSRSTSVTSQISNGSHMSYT
The note with it: at 1 µM.

For assay [9], the target named is T2, Serine/threonine-protein kinase TAO1 (Homo sapiens). The note with it: at 10 µM.
For assay [10], the target named is T3, Serine/threonine-protein kinase TAO2 (Homo sapiens) (UniProt Q9UL54).
T3 sequence (whole entry): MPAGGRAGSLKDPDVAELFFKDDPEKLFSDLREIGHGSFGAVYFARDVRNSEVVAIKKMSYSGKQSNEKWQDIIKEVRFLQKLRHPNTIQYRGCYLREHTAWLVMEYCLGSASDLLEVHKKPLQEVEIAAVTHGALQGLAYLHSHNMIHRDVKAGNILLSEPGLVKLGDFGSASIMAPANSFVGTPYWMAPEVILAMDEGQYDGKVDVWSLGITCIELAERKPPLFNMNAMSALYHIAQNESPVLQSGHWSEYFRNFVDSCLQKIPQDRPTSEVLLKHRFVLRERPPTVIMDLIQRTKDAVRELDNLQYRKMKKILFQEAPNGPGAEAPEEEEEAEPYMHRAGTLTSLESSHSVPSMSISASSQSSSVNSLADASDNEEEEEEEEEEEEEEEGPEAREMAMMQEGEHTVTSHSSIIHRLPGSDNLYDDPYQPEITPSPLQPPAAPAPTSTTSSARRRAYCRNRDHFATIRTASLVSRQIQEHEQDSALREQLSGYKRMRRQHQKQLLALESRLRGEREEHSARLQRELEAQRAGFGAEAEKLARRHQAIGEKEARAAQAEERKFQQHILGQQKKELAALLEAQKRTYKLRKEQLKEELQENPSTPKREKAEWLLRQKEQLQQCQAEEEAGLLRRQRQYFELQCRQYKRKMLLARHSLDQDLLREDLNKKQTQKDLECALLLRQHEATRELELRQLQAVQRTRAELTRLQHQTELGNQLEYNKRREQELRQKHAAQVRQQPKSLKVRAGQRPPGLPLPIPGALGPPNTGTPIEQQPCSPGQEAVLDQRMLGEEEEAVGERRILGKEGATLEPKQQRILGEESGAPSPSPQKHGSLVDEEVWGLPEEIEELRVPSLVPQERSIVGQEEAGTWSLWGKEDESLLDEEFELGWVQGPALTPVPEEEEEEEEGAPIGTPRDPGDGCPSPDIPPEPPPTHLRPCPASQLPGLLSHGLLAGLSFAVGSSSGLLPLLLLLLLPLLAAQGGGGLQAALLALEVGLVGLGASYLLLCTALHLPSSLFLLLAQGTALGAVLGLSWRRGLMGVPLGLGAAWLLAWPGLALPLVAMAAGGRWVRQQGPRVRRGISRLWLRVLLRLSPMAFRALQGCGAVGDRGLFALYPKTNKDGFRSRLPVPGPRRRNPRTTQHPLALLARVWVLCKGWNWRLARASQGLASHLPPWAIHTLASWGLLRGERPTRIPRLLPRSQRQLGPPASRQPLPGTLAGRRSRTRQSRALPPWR
The note with it: at 1 µM.

In assay [11] the target is T3, Serine/threonine-protein kinase TAO2 (Homo sapiens). The conditions noted are these: at 10 µM.
Assay [12] has as its target T4, Serine/threonine-protein kinase TAO3 (Homo sapiens) (UniProt Q9H2K8).
T4 sequence (whole entry): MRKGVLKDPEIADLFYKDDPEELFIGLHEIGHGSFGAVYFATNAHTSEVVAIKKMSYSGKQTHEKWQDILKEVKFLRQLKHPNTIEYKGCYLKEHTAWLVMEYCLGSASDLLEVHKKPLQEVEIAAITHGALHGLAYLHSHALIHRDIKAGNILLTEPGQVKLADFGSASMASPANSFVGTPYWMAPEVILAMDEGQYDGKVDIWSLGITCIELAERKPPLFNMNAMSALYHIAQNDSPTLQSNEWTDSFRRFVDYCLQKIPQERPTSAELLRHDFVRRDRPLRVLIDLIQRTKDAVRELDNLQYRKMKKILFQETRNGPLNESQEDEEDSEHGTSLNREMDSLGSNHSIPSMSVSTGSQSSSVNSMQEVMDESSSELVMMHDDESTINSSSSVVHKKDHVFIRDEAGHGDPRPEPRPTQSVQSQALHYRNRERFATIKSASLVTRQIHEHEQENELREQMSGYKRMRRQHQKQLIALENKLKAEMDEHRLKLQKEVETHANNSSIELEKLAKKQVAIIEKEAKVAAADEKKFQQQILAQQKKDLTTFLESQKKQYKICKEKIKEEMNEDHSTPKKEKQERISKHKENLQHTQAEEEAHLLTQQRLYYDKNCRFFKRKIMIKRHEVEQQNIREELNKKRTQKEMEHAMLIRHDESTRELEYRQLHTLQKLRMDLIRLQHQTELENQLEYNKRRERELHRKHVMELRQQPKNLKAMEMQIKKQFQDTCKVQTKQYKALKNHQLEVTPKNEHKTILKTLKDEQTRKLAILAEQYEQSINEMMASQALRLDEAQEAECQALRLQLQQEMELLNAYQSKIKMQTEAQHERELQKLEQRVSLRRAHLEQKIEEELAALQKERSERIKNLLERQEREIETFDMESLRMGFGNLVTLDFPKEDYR
The conditions noted are these: at 1 µM.

Assay [13] has as its target T4, Serine/threonine-protein kinase TAO3 (Homo sapiens). The conditions noted are these: at 10 µM.
For assay [14], the target named is T5, Serine/threonine-protein kinase TBK1 (Homo sapiens) (UniProt Q9UHD2).
T5 sequence (whole entry): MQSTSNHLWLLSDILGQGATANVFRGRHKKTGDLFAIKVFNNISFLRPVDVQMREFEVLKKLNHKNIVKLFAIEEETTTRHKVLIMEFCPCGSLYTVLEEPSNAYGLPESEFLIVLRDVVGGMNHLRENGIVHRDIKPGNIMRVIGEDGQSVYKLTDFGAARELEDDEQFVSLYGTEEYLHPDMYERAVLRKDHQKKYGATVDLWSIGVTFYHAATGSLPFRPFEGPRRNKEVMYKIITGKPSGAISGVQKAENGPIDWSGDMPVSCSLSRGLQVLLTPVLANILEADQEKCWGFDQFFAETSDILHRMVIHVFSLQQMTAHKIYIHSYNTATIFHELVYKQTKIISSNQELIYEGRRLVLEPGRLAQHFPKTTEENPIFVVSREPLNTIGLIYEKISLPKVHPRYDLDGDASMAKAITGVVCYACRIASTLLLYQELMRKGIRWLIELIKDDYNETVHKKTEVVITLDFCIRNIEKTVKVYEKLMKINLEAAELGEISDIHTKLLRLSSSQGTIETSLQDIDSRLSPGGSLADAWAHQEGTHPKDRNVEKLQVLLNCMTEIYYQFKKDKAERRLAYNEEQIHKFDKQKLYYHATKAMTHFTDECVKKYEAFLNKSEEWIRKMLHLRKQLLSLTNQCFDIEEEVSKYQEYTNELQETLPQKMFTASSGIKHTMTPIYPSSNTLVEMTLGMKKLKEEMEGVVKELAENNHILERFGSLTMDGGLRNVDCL
The conditions noted are these: at 1 µM.

Assay [15] deals with T5, Serine/threonine-protein kinase TBK1 (Homo sapiens). The note with it: at 10 µM.
Assay [16] addresses T6, TGF-beta receptor type-1 (Homo sapiens) (UniProt P36897).
T6 sequence (whole entry): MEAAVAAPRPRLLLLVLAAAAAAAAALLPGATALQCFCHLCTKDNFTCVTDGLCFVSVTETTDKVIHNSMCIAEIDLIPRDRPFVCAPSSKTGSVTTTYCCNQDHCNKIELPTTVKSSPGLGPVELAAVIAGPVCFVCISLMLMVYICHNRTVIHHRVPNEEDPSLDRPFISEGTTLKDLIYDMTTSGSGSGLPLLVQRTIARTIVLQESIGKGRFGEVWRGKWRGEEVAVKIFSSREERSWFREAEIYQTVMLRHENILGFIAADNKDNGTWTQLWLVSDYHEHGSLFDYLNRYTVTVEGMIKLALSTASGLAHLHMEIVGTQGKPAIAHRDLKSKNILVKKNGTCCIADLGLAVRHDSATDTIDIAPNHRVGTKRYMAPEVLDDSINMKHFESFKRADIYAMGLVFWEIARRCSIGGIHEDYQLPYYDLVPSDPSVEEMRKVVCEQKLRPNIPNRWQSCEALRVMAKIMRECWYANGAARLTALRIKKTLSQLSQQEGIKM
The note with it: at 1 µM.

For assay [17], the target named is T6, TGF-beta receptor type-1 (Homo sapiens). The conditions noted are these: at 10 µM.
Assay [18] concerns the target Insulin-like growth factor 1 receptor (Homo sapiens) (UniProt P08069). The note with it: at 1 µM.
Assay [19] has the same target. The note with it: at 10 µM.
Assay [20] has as its target Serine/threonine-protein kinase PLK2 (Homo sapiens) (UniProt Q9NYY3). The conditions noted are these: at 1 µM.

The structures appear in SMILES notation.

Sequence of Serine/threonine-protein kinase 33 (Homo sapiens) (Q9BYT3 whole entry, looked up): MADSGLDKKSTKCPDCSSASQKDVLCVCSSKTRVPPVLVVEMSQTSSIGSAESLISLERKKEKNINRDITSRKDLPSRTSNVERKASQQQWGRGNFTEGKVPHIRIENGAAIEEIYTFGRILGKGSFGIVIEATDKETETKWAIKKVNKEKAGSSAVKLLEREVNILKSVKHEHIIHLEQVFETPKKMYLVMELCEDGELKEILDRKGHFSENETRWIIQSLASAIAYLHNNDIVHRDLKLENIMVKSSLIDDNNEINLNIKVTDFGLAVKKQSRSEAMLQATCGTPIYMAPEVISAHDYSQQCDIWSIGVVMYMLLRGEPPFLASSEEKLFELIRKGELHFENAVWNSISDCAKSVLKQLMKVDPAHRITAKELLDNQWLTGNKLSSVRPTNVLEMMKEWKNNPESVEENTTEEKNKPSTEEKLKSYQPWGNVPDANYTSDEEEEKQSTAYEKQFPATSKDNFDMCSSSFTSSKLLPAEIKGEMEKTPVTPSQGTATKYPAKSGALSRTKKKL
Sequence of Insulin-like growth factor 1 receptor (Homo sapiens) (P08069 31-736 limits assumed): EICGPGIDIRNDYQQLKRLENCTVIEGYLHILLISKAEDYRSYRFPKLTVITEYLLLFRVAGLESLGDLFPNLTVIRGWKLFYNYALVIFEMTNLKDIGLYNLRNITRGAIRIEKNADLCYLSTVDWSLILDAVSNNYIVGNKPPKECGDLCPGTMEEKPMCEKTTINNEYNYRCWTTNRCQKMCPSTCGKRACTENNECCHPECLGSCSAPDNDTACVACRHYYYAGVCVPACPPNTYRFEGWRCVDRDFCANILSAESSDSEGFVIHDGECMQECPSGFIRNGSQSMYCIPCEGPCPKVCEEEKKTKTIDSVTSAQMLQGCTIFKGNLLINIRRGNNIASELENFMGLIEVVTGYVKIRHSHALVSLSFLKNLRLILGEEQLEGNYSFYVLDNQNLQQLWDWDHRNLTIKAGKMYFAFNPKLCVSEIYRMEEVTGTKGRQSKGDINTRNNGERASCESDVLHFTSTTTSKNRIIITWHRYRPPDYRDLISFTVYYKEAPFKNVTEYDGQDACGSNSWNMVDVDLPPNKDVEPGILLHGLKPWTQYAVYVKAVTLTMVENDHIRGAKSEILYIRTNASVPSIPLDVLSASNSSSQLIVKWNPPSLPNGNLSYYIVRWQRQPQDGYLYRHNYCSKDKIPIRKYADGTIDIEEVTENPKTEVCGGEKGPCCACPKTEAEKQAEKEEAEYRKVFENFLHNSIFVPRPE
Sequence of Insulin-like growth factor 1 receptor (Homo sapiens) (P08069 741-1367 limits assumed): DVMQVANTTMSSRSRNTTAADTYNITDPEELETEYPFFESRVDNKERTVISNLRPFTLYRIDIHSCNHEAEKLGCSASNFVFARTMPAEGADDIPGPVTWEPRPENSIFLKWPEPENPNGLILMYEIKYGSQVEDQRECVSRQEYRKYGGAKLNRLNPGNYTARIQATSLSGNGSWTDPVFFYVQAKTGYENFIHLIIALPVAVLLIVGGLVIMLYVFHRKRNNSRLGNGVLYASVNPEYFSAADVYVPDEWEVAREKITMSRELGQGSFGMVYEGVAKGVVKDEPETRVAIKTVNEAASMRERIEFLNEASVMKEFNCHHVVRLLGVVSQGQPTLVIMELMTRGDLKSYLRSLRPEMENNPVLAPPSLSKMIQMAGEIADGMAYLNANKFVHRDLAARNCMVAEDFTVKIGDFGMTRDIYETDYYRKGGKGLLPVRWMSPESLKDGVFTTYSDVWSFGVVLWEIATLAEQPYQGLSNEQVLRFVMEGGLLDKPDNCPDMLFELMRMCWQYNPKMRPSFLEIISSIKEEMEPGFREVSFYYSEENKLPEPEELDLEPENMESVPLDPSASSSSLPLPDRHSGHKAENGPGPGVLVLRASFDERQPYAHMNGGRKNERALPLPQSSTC

`COC(=O)[C@@]1(O)C[C@H]2O[C@]1(C)n1c3ccccc3c3c4c(c5c6ccccc6n2c5c31)C(=O)NC4`: the residual activity in assay [1] was 7%; in assay [2], 0%; in [3] it was 36%; in assay [4], 1%; in [5], 2%; in assay [6] it was -1%. Further, the residual activity in assay [7] was -5%; in assay [8], 5%; in assay [9] it was 3%; in assay [10] it was 16%; in [11], 2%; in [12], 10%. For the same compound, the residual activity in assay [13] is 3%; in [14], -1%; in assay [15], 3%; in [16], 49%; in assay [17], 8%; in assay [18], 23%. Also, the residual activity in assay [19] is 3%.
`O=C1c2ccccc2-c2nc3nnnn3nc21`: the residual activity in assay [1] is 103%; in assay [2], 100%; in assay [20] it was 73%; in assay [3], 34%; in [10], 111%; in assay [11] it was 103%. In addition, the residual activity in [15] is 83%.
